Measured values as given in PubChem BioAssay (NCATS).
“And” between values parts separate entries of the source, which are not always exact repeats. Identical values can stand only once. Inconclusive results are not listed. A call without a number means that no potency is given here. Some structures have more than one record in an assay (separate samples or runs), and their calls can disagree. The source made the active and inactive calls. Calls follow the shape of the dose curve; as a rule, active = well fitted inhibition curve with a large enough effect; inconclusive = small, poorly fitted or top-dose-only effect; inactive = flat fitted curve, though single readings scatter.

molecular target: Glutathione peroxidase 1 (Homo sapiens) (UniProt P07203); experiment: Primary qHTS Assay for Inhibitors of Recombinant Selenoprotein Glutathione Peroxidase 1 (GPX1) (AID 1845191); conditions: recombinant GPX1, GR-coupled NADPH fluorescence, 15 min; series mostly up to 48.8 µM; also: nearly all actives have a fitted effect of over 65% in size
Sequence (P07203 whole entry, looked up): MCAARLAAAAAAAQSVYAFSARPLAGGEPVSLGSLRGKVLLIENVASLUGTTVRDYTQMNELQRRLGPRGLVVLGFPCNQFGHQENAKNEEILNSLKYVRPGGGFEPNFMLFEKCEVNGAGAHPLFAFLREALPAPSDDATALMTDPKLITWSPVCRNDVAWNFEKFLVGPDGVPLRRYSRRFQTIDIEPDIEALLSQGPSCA
Method in brief: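 10 nM GPX1 + cpd, 30 min RT; start w/ 1 mM GSH, 0.5 mM cumene hydroperoxide, 0.5 mM NADPH, 100 nM GR, 0.01% BSA; buffer 50 mM Tris-HCl pH 7.5, 2 mM EDTA, 150 mM NaCl; Fl 340/450, 0 & 15 min.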
Potency is read from the fitted curve at half-maximal effect.

Row | Compound | Potency
1 | CCc1cc(C(N)=S)ccn1 | inactive
2 | CCN(CC)CCn1c(=O)c(Cc2ccc(OC)cc2)nc2ccccc21 | inactive
3 | CN(CCOc1ccc(CC2SC(=O)NC2=O)cc1)c1ccccn1 (stereo not given) | inactive
4 | CC[C@H](C)C(=O)O[C@H]1C[C@@H](C)C=C2C=C[C@H](C)[C@H](CC[C@@H]3C[C@@H](O)CC(=O)O3)[C@H]21 | inactive
5 | O=C(NCC1CN(c2ccc(N3CCOCC3=O)cc2)C(=O)O1)c1ccc(Cl)s1 (stereo not given) | inactive
6 | CNC1CCCN(c2c(F)cc3c(=O)c(C(=O)O)cn(C4CC4)c3c2OC)C1 (stereo not given) | inactive
7 | CCCN[C@H]1CCc2nc(N)sc2C1 | inactive
8 | CC1=NN(c2ccccc2)C(=O)C1 | inactive
9 | Cc1nnc(NS(=O)(=O)c2ccc(N)cc2)s1 | inactive
10 | O[C@@H](CNC[C@H](O)[C@H]1CCc2cc(F)ccc2O1)[C@@H]1CCc2cc(F)ccc2O1 | inactive
11 | COCCCOc1cc(C[C@@H](C[C@H](N)[C@@H](O)C[C@H](C(=O)NCC(C)(C)C(N)=O)C(C)C)C(C)C)ccc1OC | inactive
12 | O=C(O)CCn1c2c(c3ccccc31)C[C@H](NS(=O)(=O)c1ccc(F)cc1)CC2 | inactive
13 | CN1CCCC(n2nc(Cc3ccc(Cl)cc3)c3ccccc3c2=O)CC1 (stereo not given) | inactive
14 | Nc1nc(F)nc2c1ncn2[C@@H]1O[C@H](CO)[C@@H](O)[C@@H]1O | inactive
15 | CC(C(=O)O)c1ccc2c(c1)CC(=O)c1ccccc1S2 (stereo not given) | inactive and 16.1 µM (active)
16 | COc1ccc2c(c1)c(CC(=O)OCC(=O)O)c(C)n2C(=O)c1ccc(Cl)cc1 | inactive
17 | CCCCS(=N)(=O)CCC(N)C(=O)O (stereo not given) | inactive
18 | CCn1cc(C(=O)O)c(=O)c2cc(F)c(N3CCN(C)CC3)cc21 | inactive

Row | Compound | Potency
19 | CC(C)(C)NC(=O)[C@H]1CC[C@H]2[C@@H]3CC[C@H]4NC(=O)C=C[C@]4(C)[C@H]3CC[C@]12C | inactive
20 | CCOCC(O)COc1ccc(NC(=O)CC[S+](C)C)cc1 (stereo not given) | inactive
21 | Cc1noc(NS(=O)(=O)c2ccc(N)cc2)c1C | inactive
22 | O=c1oc2c(O)c(O)cc3c(=O)oc4c(O)c(O)cc1c4c23 | inactive
23 | CN1CCN(c2c(F)cc3c(=O)c(C(=O)O)cn(CCF)c3c2F)CC1 | inactive
24 | Cc1onc(-c2ccccc2Cl)c1C(=O)N[C@@H]1C(=O)N2[C@@H]1SC(C)(C)[C@@H]2C(=O)O | inactive
25 | CCOC(=O)[C@H](CCc1ccccc1)N[C@H]1CS[C@H](c2cccs2)CN(CC(=O)O)C1=O | inactive
26 | CCCCc1oc2ccc(NS(C)(=O)=O)cc2c1C(=O)c1ccc(OCCCN(CCCC)CCCC)cc1 | inactive
27 | C#CCN[C@@H]1CCc2ccccc21 | inactive
28 | CC1(C)[C@H](C(=O)O)N2C(=O)C[C@H]2S1(=O)=O | inactive
29 | CCCCCCNC(=O)n1cc(F)c(=O)[nH]c1=O | inactive
30 | CCOC(=O)c1ccc(C#Cc2ccc3c(c2)C(C)(C)CCS3)nc1 | inactive
31 | COc1ncnc(NS(=O)(=O)c2ccc(N)cc2)c1OC | inactive
32 | CNC(=O)c1cc(Oc2ccc(NC(=O)Nc3ccc(Cl)c(C(F)(F)F)c3)cc2)ccn1 | inactive
33 | CC1CC2C3CCC4=CC(=O)C=C[C@]4(C)[C@@]3(F)[C@@H](O)C[C@]2(C)[C@@]1(O)C(=O)CO (stereo not given in full) | inactive
34 | CC(C)OC(=O)C(C(=O)OC(C)C)=C1SC=CS1 | inactive
35 | CCOC(=O)[C@H](CCc1ccccc1)N[C@H]1CCc2ccccc2N(CC(=O)O)C1=O | inactive
